A number with no mark means an inactive call. Records with an inconclusive call do not appear. A call without a number means that no potency is given here. Calls of active or inactive are those of the source. Unless noted, calls come from the whole dose curve.
How the values were obtained:
[1] = Nuclear factor erythroid 2-related factor 2/antioxidant responsive element (Nrf2/ARE) small molecule agonists: luciferase reporter gene qHTS assay in human keratinocytes (AID 1919969); note: nearly all actives have a fitted effect of over 35% in size; note: potency is the fitted concentration of half-maximal effect
[2] = target: Gonadotropin-releasing hormone receptor (Homo sapiens) (UniProt P30968); assay: Human gonadotropin-releasing hormone receptor (GnRHR) small molecule agonists, calcium flux assay in GnRHR-HEK293 cells (AID 1920063); note: nearly all actives have a fitted effect of over 35% in size
Gonadotropin-releasing hormone receptor (Homo sapiens), sequence (P30968 whole entry, looked up): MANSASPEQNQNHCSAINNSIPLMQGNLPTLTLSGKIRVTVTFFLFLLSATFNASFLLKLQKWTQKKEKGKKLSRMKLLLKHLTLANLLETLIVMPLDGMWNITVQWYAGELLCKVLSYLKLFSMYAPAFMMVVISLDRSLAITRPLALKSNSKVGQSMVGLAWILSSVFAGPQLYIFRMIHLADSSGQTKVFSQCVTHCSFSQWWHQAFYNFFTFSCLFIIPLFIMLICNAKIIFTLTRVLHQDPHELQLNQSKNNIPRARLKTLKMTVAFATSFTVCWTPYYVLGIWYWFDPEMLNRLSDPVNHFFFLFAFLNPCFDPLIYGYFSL
In short: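 We seeded human GnRHR-expressing HEK293 cells for 18 hours, loaded them with calcium dye for an hour at 37 C, added test compounds, and recorded fluorescence intensity kinetically for three minutes.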

[3] = target: KiSS-1 receptor (Homo sapiens) (UniProt Q969F8); assay: Human kisspeptin (KISS1R) small molecule agonists, calcium flux assay in KISS1R-HEK293 cells (AID 1920064; active = well fitted activation curve with a large enough effect in the repeat runs)
KiSS-1 receptor (Homo sapiens), sequence (Q969F8 whole entry, looked up): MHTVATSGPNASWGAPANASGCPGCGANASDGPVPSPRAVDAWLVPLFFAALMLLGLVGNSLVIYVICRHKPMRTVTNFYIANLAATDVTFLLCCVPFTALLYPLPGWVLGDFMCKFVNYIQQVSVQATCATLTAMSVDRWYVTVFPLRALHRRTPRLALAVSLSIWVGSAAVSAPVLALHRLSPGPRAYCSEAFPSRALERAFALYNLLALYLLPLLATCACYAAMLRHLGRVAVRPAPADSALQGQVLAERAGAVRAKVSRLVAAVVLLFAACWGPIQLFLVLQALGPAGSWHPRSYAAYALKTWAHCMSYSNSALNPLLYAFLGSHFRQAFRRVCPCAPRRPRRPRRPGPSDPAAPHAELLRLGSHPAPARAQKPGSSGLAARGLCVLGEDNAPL
In short: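 Kinetic calcium assay, 1 s sampling over 3 min at Ex/Em 480/540, in HEK293 cells engineered with human KISS1R; compounds delivered in DMSO after 1 h dye loading.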

[4] = G protein-coupled receptor (GPCR) small molecule agonists, calcium flux assay: HEK293 wild type cell line counter screen (AID 1920065)
In short: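 Calcium-sensitive dye, loaded 1 h at 37 C into cells cultured 18 h, reports compound-evoked calcium release as fluorescence (Ex/Em 480/540), measured over 3 min. Agonist mode; 15-point titrations, triplicate.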

[5] = p53 small molecule agonists, cell-based qHTS assay with rat liver microsomes (AID 1963578)
In short: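 p53RE-bla cells were exposed to compounds together with rat liver microsomes (0.5 mg/mL final) and NADPH (0.5 mg/mL final) for 16 h at 37 C, then read by LiveBLAzer beta-lactamase fluorescence after 2 h at room temperature.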

[6] = p53 small molecule agonists, cell-based qHTS assay with human liver microsomes: qHTS cell viability counter screen (AID 1963579); note: nearly all actives have a fitted effect of over 45% in size
In short: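 p53RE-bla cells (4,000/well) were pre-incubated 5 h at 37 C, then given compounds in DMSO plus human liver microsomes (0.5 mg/mL final) and NADPH (0.5 mg/mL final) for 16 h at 37 C. Viability was read by CellTiter-Glo luminescence.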

[7] = p53 small molecule agonists, cell-based qHTS assay with rat liver microsomes: qHTS cell viability counter screen (AID 1963580); note: nearly all actives have a fitted effect of over 45% in size
In short: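 Intracellular ATP, by CellTiter-Glo luminescence, defines viability. HCT-116 p53RE-bla cells, 4,000 per well, were compound-treated in the presence of rat liver microsomes and NADPH for 16 h at 37 C.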

[8] = p53 small molecule agonists, cell-based qHTS assay: qHTS cell viability counter screen (AID 1963581); note: nearly all actives have a fitted effect of over 45% in size
In short: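 Following 5 h attachment, HCT-116 p53RE-bla cells took up compound for 16 h at 37 C; the reporter was read with B/G FRET substrate (2 h RT), and viability then via CellTiter-Glo ATP luminescence.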

[9] = p53 small molecule agonists, cell-based qHTS assay (AID 1963582; active = well fitted activation curve with a large enough effect in the signal ratio in the repeat runs, not every such curve was filed as active; the % refers to the signal ratio)
In short: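 In this cell-based concentration-response screen, a p53 response element drives beta-lactamase; cells received DMSO-borne compounds after 5 h culture and were incubated a further 16 h before FRET substrate development.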

[10] = target: 5-hydroxytryptamine receptor 2A (Homo sapiens) (UniProt P28223); assay: 5-hydroxytryptamine receptor 2A (HTR2A) small molecule antagonists, cell-based qHTS assay (AID 1963586); note: nearly all actives have a fitted effect of over 45% in size
5-hydroxytryptamine receptor 2A (Homo sapiens), sequence (P28223 whole entry, looked up): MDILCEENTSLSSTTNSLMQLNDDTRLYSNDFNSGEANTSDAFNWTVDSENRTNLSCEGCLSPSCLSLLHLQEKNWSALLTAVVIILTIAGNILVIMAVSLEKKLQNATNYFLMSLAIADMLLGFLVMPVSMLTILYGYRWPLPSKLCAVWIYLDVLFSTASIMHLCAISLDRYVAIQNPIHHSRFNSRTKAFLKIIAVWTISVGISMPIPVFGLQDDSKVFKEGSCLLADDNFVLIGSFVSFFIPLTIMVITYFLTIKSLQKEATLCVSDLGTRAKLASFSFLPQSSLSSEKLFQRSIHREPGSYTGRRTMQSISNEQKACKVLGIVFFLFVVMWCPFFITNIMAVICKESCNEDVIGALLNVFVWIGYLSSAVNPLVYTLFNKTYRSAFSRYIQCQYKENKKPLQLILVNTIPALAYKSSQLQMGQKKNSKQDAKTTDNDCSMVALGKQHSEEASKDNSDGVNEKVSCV
In short: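 Antagonist-mode intracellular calcium assay: DOI (4 nM) added after 5 min compound pre-incubation at room temperature to dye-loaded HTR2A-CHO cells. Fluorescence followed for 3 min, sampled every second.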

[11] = target: 5-hydroxytryptamine receptor 2A (Homo sapiens) (UniProt P28223); assay: 5-hydroxytryptamine receptor 2A (HTR2A) small molecule agonists, cell-based qHTS assay (AID 1963587); note: nearly all actives have a fitted effect of over 30% in size
In short: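 Kinetic calcium-flux fluorescence (2 min, 1 sec intervals) after compound addition in agonist mode. HTR2A-CHO cells were cultured 18 h, then dye-loaded 1 h at 37 C.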

[12] = target: Muscarinic acetylcholine receptor M1 (Homo sapiens) (UniProt P11229); assay: Cholinergic receptor muscarinic 1 (CHRM1) small molecule antagonists, cell-based qHTS assay (AID 1963588); note: nearly all actives have a fitted effect of over 40% in size; note: potency is the fitted concentration of half-maximal effect
Muscarinic acetylcholine receptor M1 (Homo sapiens), sequence (P11229 whole entry, looked up): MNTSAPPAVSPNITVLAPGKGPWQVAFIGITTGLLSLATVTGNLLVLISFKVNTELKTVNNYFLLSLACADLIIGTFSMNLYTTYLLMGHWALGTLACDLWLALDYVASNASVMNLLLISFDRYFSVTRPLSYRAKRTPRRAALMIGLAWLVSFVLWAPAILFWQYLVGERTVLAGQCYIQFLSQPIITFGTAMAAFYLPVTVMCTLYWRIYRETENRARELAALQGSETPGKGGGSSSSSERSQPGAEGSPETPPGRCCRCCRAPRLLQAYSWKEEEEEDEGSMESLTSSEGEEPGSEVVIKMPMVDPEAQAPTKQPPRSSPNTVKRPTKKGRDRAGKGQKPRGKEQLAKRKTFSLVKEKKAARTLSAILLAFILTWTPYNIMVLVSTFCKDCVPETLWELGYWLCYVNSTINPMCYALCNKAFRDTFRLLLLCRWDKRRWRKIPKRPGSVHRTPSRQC
In short: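 CHRM1-CHO calcium-flux assay, antagonist mode. Cells were seeded 18 h, dye-loaded 1 h at 37 C and given compound for 5 min at RT, then acetylcholine was added at 50nM. FDSS fluorescence was read 3 min; 15 concentrations, three runs.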

[13] = target: Muscarinic acetylcholine receptor M1 (Homo sapiens) (UniProt P11229); assay: Cholinergic receptor muscarinic 1 (CHRM1) small molecule agonists, cell-based qHTS assay (AID 1963589); note: nearly all actives have a fitted effect of over 35% in size
In short: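 Measures agonist-induced intracellular calcium rise. Stable human CHRM1 CHO line, 1 h dye load at 37 C, compounds from DMSO, kinetic fluorescence read.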

[14] = cAMP Responsive Elements (CRE) small molecule agonists, cell-based qHTS assay (AID 1963590)
In short: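 A CRE-responsive beta-lactamase reporter in HEK 293T cells was used. Treatment ran 3 h at 37 C; detection used LiveBLAzer B/G FRET substrate for 2 h at room temperature.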

[15] = cAMP Responsive Elements (CRE) small molecule antagonists, cell-based qHTS assay (AID 1963591; active = well fitted inhibition curve with a large enough effect in the signal ratio in the repeat runs, not every such curve was filed as active; the % refers to the signal ratio)
In short: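 HEK293T cells carrying a CRE-driven beta-lactamase reporter receive compound and NKH477 (0.25 uM final) for 3 h. Fluorescence from LiveBLAzer B/G FRET substrate is read after 2 h at room temperature.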

[16] = target: Beta-2 adrenergic receptor (Homo sapiens) (UniProt P07550); assay: Adrenergic beta2 receptor (ADRB2) small molecule antagonists, cell-based qHTS assay (AID 1963592); note: series mostly up to about 92 µM; nearly all actives have a fitted effect of over 50% in size
Beta-2 adrenergic receptor (Homo sapiens), sequence (P07550 whole entry, looked up): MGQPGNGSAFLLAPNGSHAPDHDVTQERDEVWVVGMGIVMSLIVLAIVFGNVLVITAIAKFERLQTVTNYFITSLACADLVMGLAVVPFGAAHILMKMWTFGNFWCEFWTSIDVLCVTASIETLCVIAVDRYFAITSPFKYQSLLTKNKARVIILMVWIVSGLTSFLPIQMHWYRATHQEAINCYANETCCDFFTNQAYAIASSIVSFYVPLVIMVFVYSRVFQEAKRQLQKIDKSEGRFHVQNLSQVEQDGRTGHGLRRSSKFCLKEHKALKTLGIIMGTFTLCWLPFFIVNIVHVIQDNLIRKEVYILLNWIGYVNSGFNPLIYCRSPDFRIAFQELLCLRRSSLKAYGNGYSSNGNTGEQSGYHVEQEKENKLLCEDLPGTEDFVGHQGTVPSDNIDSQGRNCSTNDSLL
In short: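 Cells (CHO, stable ADRB2 overexpression) incubated 18-20hr at 37C; compounds added from DMSO; agonist mix (1nM isoproterenol, 100uM IBMX, 25uM Ro-20-1724) added; 0.5hr RT; d2-cAMP and anti-cAMP-cryptate added; 1hr RT; 665/615 nm read.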

[17] = target: D(2) dopamine receptor (Homo sapiens) (UniProt P14416); assay: Dopamine D2 receptor (DRD2) small molecule agonists, cell-based qHTS assay (AID 1963594); note: nearly all actives have a fitted effect of over 35% in size
D(2) dopamine receptor (Homo sapiens), sequence (P14416 whole entry, looked up): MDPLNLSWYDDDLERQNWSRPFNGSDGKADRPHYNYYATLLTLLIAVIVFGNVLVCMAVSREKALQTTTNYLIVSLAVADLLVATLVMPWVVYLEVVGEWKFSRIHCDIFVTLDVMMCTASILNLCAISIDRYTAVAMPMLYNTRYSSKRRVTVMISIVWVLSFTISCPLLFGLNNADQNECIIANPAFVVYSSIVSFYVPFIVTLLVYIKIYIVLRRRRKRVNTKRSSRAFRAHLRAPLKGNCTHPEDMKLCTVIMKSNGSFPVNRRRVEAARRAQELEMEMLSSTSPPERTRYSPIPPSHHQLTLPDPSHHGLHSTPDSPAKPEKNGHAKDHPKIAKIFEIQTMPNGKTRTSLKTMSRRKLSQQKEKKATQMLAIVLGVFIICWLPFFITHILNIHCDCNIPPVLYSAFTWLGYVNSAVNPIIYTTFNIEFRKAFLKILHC
In short: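 cAMP accumulation in DRD2-HEK293 cells measured by HTRF after 1 h detection; compounds added 10 min before NKH477 (200nM […]) forskolin-analogue stimulation, 30 min at room temperature, with Ro20-1724 present at 0.1 mM final.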

[18] = target: D(2) dopamine receptor (Homo sapiens) (UniProt P14416); assay: Dopamine D2 receptor (DRD2) small molecule antagonists, cell-based qHTS assay (AID 1963595; active = well fitted inhibition curve with a large enough effect in the signal ratio in the repeat runs, with a control signal flat; the % refers to the signal ratio)
In short: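 HTRF cAMP read-out at 665 and 620 nm emission (340 nm excitation). Antagonist mode: compounds were tested against 12 nM quinpirole in DRD2-HEK293 cells, with 200 nM NKH477 raising cAMP and 0.1 mM Ro20-1724 blocking its breakdown.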

[19] = p53 small molecule agonists, cell-based qHTS assay with human liver microsomes (AID 1963577)
In short: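 p53RE-bla reporter cells were pre-incubated 5 h at 37 C, then treated with compounds plus human liver microsomes (0.5 mg/mL final) and NADPH (0.5 mg/mL final) for 16 h at 37 C. Beta-lactamase activity was read by LiveBLAzer fluorescence after 2 h at room temperature.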

[20] = target: Beta-2 adrenergic receptor (Homo sapiens) (UniProt P07550); assay: Adrenergic beta2 receptor (ADRB2) small molecule agonists, cell-based qHTS assay (AID 1963593);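 note: CHO cells stably overexpressing human ADRB2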
In short: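 CHO cells stably over-expressing ADRB2 were plated overnight at 37C, then dosed with compounds plus a stimulation mix containing 100uM IBMX and 25uM Ro-20-1724 for 0.5hr at room temperature. cAMP was measured by HTRF competition, 1hr.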

Row | SMILES | Potency [1] | Potency [2] | Potency [3] | Potency [4] | Potency [5] | Potency [6] | Potency [7] | Potency [8] | Potency [9] | Potency [10] | Potency [11] | Potency [12] | Potency [13] | Potency [14] | Potency [15] | Potency [16] | Potency [17] | Potency [18] | Potency [19] | Potency [20]
1 | CCCCN | 36.3 µM (active) | inactive | inactive | inactive | inactive | inactive | inactive | inactive | inactive | inactive | inactive | inactive | inactive | inactive | inactive | inactive | inactive | inactive | – | –
2 | Cc1oc2c(NC(=O)c3c(Cl)cccc3Cl)cccc2c1C(C)(C)O | inactive | inactive | inactive | inactive | – | inactive | inactive | inactive | inactive | – | inactive | inactive | inactive | inactive | inactive | inactive | inactive | inactive | inactive | –
3 | O=C(Nc1ccc(Cl)cc1)Nc1ccc(Cl)c(C(F)(F)F)c1 | 11.9 µM (active) | inactive | inactive | inactive | inactive | inactive | inactive | – | – | – | – | inactive | inactive | – | – | – | inactive | inactive | – | –
4 | CNCC[C@@H](Oc1ccccc1C)c1ccccc1 | inactive | inactive | inactive | inactive | – | – | inactive | – | inactive | – | inactive | – | inactive | – | inactive | inactive | – | inactive | inactive | –
5 | CC[C@H]1CC[C@H](NCc2cc3c(cc2OC)[C@H]2C[C@H]2C(=O)N3C)[C@H](c2ccccc2)N1 | 30.6 µM (active) | inactive | inactive | inactive | inactive | inactive | – | – | – | inactive | inactive | 0.0472 µM (active) | inactive | – | inactive | inactive | inactive | inactive | – | –
6 | CC(C)c1nc(CN(C)C(=O)N[C@H](C(=O)N[C@@H](Cc2ccccc2)C[C@H](O)[C@H](Cc2ccccc2)NC(=O)OCc2cncs2)C(C)C)cs1 | inactive | inactive | inactive | inactive | – | inactive | inactive | inactive | – | – | – | – | – | – | – | inactive | – | inactive | – | –
7 | CNc1ncnc2nc[nH]c12 | inactive | inactive | inactive | inactive | – | inactive | inactive | – | – | inactive | inactive | inactive | inactive | inactive | inactive | inactive | inactive | inactive | – | inactive
8 | C=C(C)[C@@H]1CC=C(C)C(=O)C1 | inactive | inactive | inactive | inactive | – | inactive | inactive | inactive | – | – | inactive | inactive | inactive | inactive | inactive | inactive | inactive | inactive | – | –
